outcome, activity change, negative = inhibition and max response data for 35 compounds are collected here from PubChem BioAssay (NCATS).

Results filed as inconclusive are left out. Active and inactive are the calls of the source. Unless noted, calls come from the whole dose curve.

Assay [1] can be described thus: Validation of Assay for Modulators of Lamin A Splicing (AID 1459; active = well fitted curve in the direction sought with a large enough effect in the signal ratio; the % refers to the signal ratio;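 note: cells exposed to compound for two days before reading; 0% is about no effect; ratio rise marks activators and ratio drop marks inhibitors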). A digest of the protocol:
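S3 HeLa cells stably expressing a lamin A-EGFP splicing minigene and DsRed2 were seeded at 600 cells/well in Opti-MEM with 2% FBS, pin-dosed, and incubated 48 hrs at 37 °C, 5% CO2. Laser-scanning cytometry (488 nm) gave GFP/RFP total intensity ratio.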

A short description of assay [2]: qHTS Assay for Lipid Storage Modulators (AID 1519). For activity change, negative = inhibition: % is set by controls: 0 for no effect and ±100 for the full control effect. As to conditions: Drosophila S3 cells, BODIPY lipid droplet/cell ratio, laser cytometry, cells loaded with oleic acid; for activity change, negative = inhibition: at 57.5 µM (top of the series). The method, boiled down: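 Cells seeded at 5,000 per well were treated with compounds over a concentration series and loaded with oleic acid (400 uM, as added). Lipid droplet fluorescence (488 nm excitation, 500-530 nm channel) was read by laser-scanning cytometry and normalized to 20 uM Triacsin C.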
(Quantitative high-throughput screening tests each substance at several concentrations.)

Where [3] appears, read: measured here: cell count channel max response.
Where [4] appears, read: measured here: lipid channel max response.

On to `COc1ccc(CNC(=O)/C=C/c2ccc3[nH]cc(CCN(C)C)c3c2)cc1`, for which, in assay [1], the compound was classed as inactive. Moreover, the activity change, negative = inhibition in assay [2] is -4.95% (inactive). Moreover, the max response in assay [2] (setting [3]) was -78.1%; in assay [2] (setting [4]), -80.1%.
For the compound `CN1C2CCC1CC(OC(c1ccccc1)c1ccccc1N)C2` (centres undefined), the compound was classed as inactive in assay [1].
Consider `CC12NC(Cc3ccccc31)c1ccccc12` (centres undefined), for which the compound was called inactive in assay [1]. Moreover, the activity change, negative = inhibition in assay [2] was -2.09% (inactive). The max response in assay [2] (setting [3]) is 1.93%; in assay [2] (setting [4]), -0.147%.
With `OC1CCCCC1N1CCC(c2ccccc2)CC1` (centres undefined), the call in assay [1] was inactive. For the same compound, in assay [2], the activity change, negative = inhibition is 6.18% (inactive). Moreover, the max response in assay [2] (setting [3]) came out at 4.61%; in assay [2] (setting [4]), 12.5%.
For the compound `CC(Cc1ccc(OCC(=O)O)cc1)NCC(O)c1cccc(Cl)c1` (centres undefined), the compound was called inactive in assay [1].
Same read-out and setting: for `CC(C)(C)c1o[nH]c(=O)c1CC(N)C(=O)O` (centres undefined) the value was “inactive”.
Take `Oc1ccc2c3c1O[C@H]1c4oc5ccccc5c4C[C@@]4(O)C(C2)N(CC2CC2)CCC314` (some centres undefined): the call in assay [1] was inactive. In addition, the activity change, negative = inhibition in assay [2] is 0.729% (inactive). Further, the max response in assay [2] (setting [3]) came to 69%; in assay [2] (setting [4]), 72%.
For `N[C@@]1(C(=O)O)CC[C@@H](C(=O)O)C1` the same measures were “inactive”, -2.99% (inactive), -46.9% and -46.9%.
With `COc1ccc2c(c1)[C@@]13CCCC[C@H]1[C@@H](C2)NCC3`, the outcome in assay [1] was inactive.
On the same count and under the same terms, in the case of `C[N+]1(C)CCOC(O)(c2ccc(-c3ccc(C4(O)C[N+](C)(C)CCO4)cc3)cc2)C1` (centres undefined) it was “inactive”; in that of `CCOC(=O)c1ncn2c1[C@@H]1CCCN1C(=O)c1cc(OC)ccc1-2`, “inactive”; in that of `COc1ccc2c(c1)C13CCCCC1C(C2)N(C)CC3` (centres undefined), “inactive”.
In the case of `NC(C(=O)O)c1cc(=O)[nH]o1` (centres undefined), in assay [1], the call was inactive.
Turning to `Oc1ccc2c3c1O[C@H]1c4[nH]c5ccccc5c4C[C@@]4(O)C(C2)N(CC2CC2)CCC314` (some centres undefined), the call in assay [1] was inactive.
Still for that read-out and setting: for `CCCN1CCCC2Cc3[nH]ncc3CC21` (centres undefined) the value was “inactive”.
Same read-out and setting: for `CO[C@H]1CC=C2CCN3CCC4=C(CC(=O)OC4)[C@]23C1` the value was “inactive”; for `C[C@H](Cc1ccc2c(c1)OC(C(=O)O)(C(=O)O)O2)NC[C@H](O)c1cccc(Cl)c1`, “inactive”.
With `CC1OC1P(=O)(O)O` (centres undefined), in assay [1], the compound was called inactive. Further, the activity change, negative = inhibition in assay [2] is 3.73% (inactive). Moreover, the max response in assay [2] (setting [3]) worked out at 11.8%; in assay [2] (setting [4]), 19.6%.
For the compound `CN(C(=O)Cc1ccc(Cl)c(Cl)c1)C(CN1CCCC1)c1cccc(OCC(=O)O)c1` (centres undefined), the compound was called inactive in assay [1]. Besides, the activity change, negative = inhibition in assay [2] was 2.91% (inactive). For the same compound, the max response stood at 8.86% in assay [2] (setting [3]) and 13% in assay [2] (setting [4]).
In the case of `NC(Cc1cc(O)c(O)cc1O)C(=O)O` (centres undefined), in assay [1], the compound was called inactive.
For the compound `NCC(O)c1cc(O)c(O)cc1F` (centres undefined), the call in assay [1] was inactive. Further, the activity change, negative = inhibition in assay [2] was -0.0544% (inactive). In addition, the max response is -35.5% in assay [2] (setting [3]) and -39.7% in assay [2] (setting [4]).
As for `C#CCN[C@H](C)Cc1ccccc1`, in assay [1], the compound was classed as inactive.
As for `CC(C)CC(NP(=O)(O)O[C@@H]1O[C@@H](C)[C@H](O)[C@@H](O)[C@H]1O)C(=O)NC(Cc1c[nH]c2ccccc12)C(=O)O` (some centres undefined), the result in assay [1] was inactive.
For `CCCN(CCC)C1CCc2cccc(O)c2C1` (centres undefined), the outcome in assay [1] was inactive. Moreover, the activity change, negative = inhibition in assay [2] was -0.917% (inactive). Moreover, the max response is -31.4% in assay [2] (setting [3]) and -33.3% in assay [2] (setting [4]).
As to `O=C1CC[C@@]2(O)C3Cc4ccc(O)c5c4C2(CCN3CC2CC2)[C@H]1O5` (some centres undefined), the result in assay [1] was inactive.
Consider `Cc1o[nH]c(=O)c1CC(N)C(=O)O` (centres undefined), for which the compound was classed as inactive in assay [1]. Also, in assay [2], the activity change, negative = inhibition is 0.836% (inactive). For the same compound, the max response was -21.1% in assay [2] (setting [3]) and -19% in assay [2] (setting [4]).
Regarding `Ic1ccccc1CNC1C2CCN(CC2)C1C(c1ccccc1)c1ccccc1` (centres undefined), the call in assay [1] was inactive.
Same read-out and setting: for `Clc1ccc(N2CC3CCC(C2)N3)nn1` the value was “inactive”; for `CC(N)Cc1c[nH]c2ccc(O)cc12` (centres undefined), “inactive”.
The same measure, in the same setting: for `CCN(CC)c1ncnc2c1ncn2[C@@H]1O[C@H](COP(=O)(O)OP(=O)(O)C(Br)(Br)P(=O)(O)O)[C@@H](O)[C@H]1O` the value was “inactive”.
`C=CCN1C[C@@H](C)N([C@H](c2ccc(C(=O)N(CC)CC)cc2)c2cccc(OC)c2)C[C@@H]1C`: the call in assay [1] was inactive. For the same compound, the activity change, negative = inhibition in assay [2] is 2.23% (inactive). Moreover, the max response in assay [2] (setting [3]) was -2.68%; in assay [2] (setting [4]), 0%.
Regarding `NCC(CP(=O)(O)O)c1ccc(Cl)cc1` (centres undefined), in assay [1], the result was inactive. Besides, in assay [2], the activity change, negative = inhibition was -3.32% (inactive). Also, the max response in assay [2] (setting [3]) is -42.3%; in assay [2] (setting [4]), -42.6%.
As to `N[C@@H](CCl)C(=O)O`, the compound was classed as inactive in assay [1].
As for `C[Se]C[C@H](N)C(=O)O`, the compound was classed as inactive in assay [1].
For `COC(=O)N1CCN(C(=O)Cc2ccc(Cl)c(Cl)c2)C(CN2CCCC2)C1` (centres undefined), the result in assay [1] was inactive. In addition, the activity change, negative = inhibition in assay [2] was 0.712% (inactive). Further, the max response in assay [2] (setting [3]) came out at 7.98%; in assay [2] (setting [4]) it was 7.35%.
